From PubChem BioAssay (EPA / NIEHS) come the findings set out here.

A short description of assay [1]: BSK_CASM3C_SRB: Viability Assessment in the BioMAP Diversity Plus: CASM3C Assay (AID 2283050).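 Further: cells exposed to compound for 24 h.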 Particulars: primary human coronary artery smooth muscle cells.
Read-out in assay [2]: Thrombomodulin, THBD (gene 7056)
The assay can be described thus: BSK_CASM3C_Thrombomodulin: BioMAP Diversity Plus: CASM3C Assay for Thrombomodulin Biomarker Activity (AID 2283051).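 Further: thrombomodulin protein level measured by ELISA 24 h after dosing.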 The note with it: primary human coronary artery smooth muscle cells; actives raise or lower the signal.

Read-out in assay [3]: Tissue Factor, F3 (gene 2152)
The assay can be described thus: BSK_CASM3C_TissueFactor: BioMAP Diversity Plus: CASM3C Assay for Tissue Factor Biomarker Activity (AID 2283052).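 Further: cell surface tissue factor protein level read by ELISA.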 The note with it: primary human coronary artery smooth muscle cells; actives raise or lower the signal.

Read-out in assay [4]: Interferon-gamma inducible Protein 10 (IP10), CXCL10 (gene 3627)
The assay can be described thus: BSK_hDFCGF_IP10: BioMAP Diversity Plus: hDFCGF Assay for Interferon-gamma inducible Protein 10 (IP10) Biomarker Activity (AID 2283053). Particulars: primary human foreskin fibroblasts; actives raise or lower the signal. In short, it runs like this:
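Primary human foreskin fibroblasts exposed to chemicals for 24 h. IP-10 measured by ELISA; changes fitted bidirectionally against DMSO baseline.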

Read-out in assay [5]: Urokinase-type plasminogen activator receptor (uPAR), PLAUR (gene 5329)
Briefly: BSK_CASM3C_uPAR: BioMAP Diversity Plus: CASM3C Assay for Urokinase-type plasminogen activator receptor (uPAR) Biomarker Activity (AID 2283054).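 Further: cell-surface uPAR protein level quantified by ELISA.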 The note with it: primary human coronary artery smooth muscle cells; actives raise or lower the signal.

Read-out in assay [6]: Vascular cell adhesion molecule 1 (VCAM1), VCAM1 (gene 7412)
Briefly: BSK_CASM3C_VCAM1: BioMAP Diversity Plus: CASM3C Assay for Vascular cell adhesion molecule 1 (VCAM1) Biomarker Activity (AID 2283055).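 Further: VCAM-1 protein level quantified by ELISA on the cells.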 The note with it: primary human coronary artery smooth muscle cells; actives raise or lower the signal.

Read-out in assay [7]: Collagen III, COL3A1 (gene 1281)
Briefly: BSK_hDFCGF_CollagenIII: BioMAP Diversity Plus: hDFCGF Assay for Collagen III Biomarker Activity (AID 2283056). Particulars: primary human foreskin fibroblasts; actives raise or lower the signal. In short, it runs like this: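 ELISA readout of Collagen III in human dermal (foreskin) fibroblasts, taken 24 h post-treatment. Gain or loss relative to DMSO vehicle fitted in both directions.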

Read-out in assay [8]: Epidermal growth factor receptor (EGFR), EGFR (gene 1956)
The assay can be described thus: BSK_hDFCGF_EGFR: BioMAP Diversity Plus: hDFCGF Assay for Epidermal growth factor receptor (EGFR) Biomarker Activity (AID 2283057). Particulars: primary human foreskin fibroblasts; actives raise or lower the signal. In short, it runs like this:
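Primary human foreskin fibroblasts (hDFCGF system), sampled 24 h after dosing; EGFR quantified by ELISA. Bidirectional fit relative to DMSO baseline; SRB total-protein staining in parallel cultures for cytotoxicity.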

Read-out in assay [9]: Interleukin-8 (IL8), CXCL8 (gene 3576)
The assay can be described thus: BSK_hDFCGF_IL8: BioMAP Diversity Plus: hDFCGF Assay for Interleukin-8 (IL8) Biomarker Activity (AID 2283058). Particulars: primary human foreskin fibroblasts; actives raise or lower the signal. In short, it runs like this:
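IL-8 levels read by ELISA at 24 hours after dosing human skin fibroblast cultures. Parallel SRB staining assessed overt cytotoxicity, and gain or loss of signal was fitted against DMSO control.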

A short description of assay [10]: BSK_hDFCGF_Proliferation: Cell Proliferation Assessment in the BioMAP Diversity Plus: hDFCGF Assay (AID 2283059).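 Further: curves fitted for both rise and fall of signal versus DMSO baseline.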 The note with it: primary human foreskin fibroblasts. In short, it runs like this: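 Sub-confluent human foreskin fibroblast cultures receive test chemical […]. Relative cell number is quantified by sulforhodamine B staining (0.1%, after 10% TCA fixation) at 560 nm, with bidirectional fitting referenced to DMSO.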

Read-out in assay [11]: Macrophage colony-stimulating factor (MCSF), CSF1 (gene 1435)
The assay can be described thus: BSK_hDFCGF_MCSF: BioMAP Diversity Plus: hDFCGF Assay for Macrophage colony-stimulating factor (MCSF) Biomarker Activity (AID 2283060). Particulars: primary human foreskin fibroblasts; actives raise or lower the signal. In short, it runs like this:
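M-CSF levels read by ELISA at 24 h post-dosing in human skin fibroblasts. Parallel cultures stained with SRB assessed cytotoxicity at the same time point; response fitted in both directions against the DMSO baseline.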

Assay [12] is described as follows: BSK_hDFCGF_SRB: Viability Assessment in the BioMAP Diversity Plus: hDFCGF Assay (AID 2283061).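 Further: cells exposed to compound for 24 h before the read.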 The note with it: primary human foreskin fibroblasts. In short, it runs like this: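 Viability was read as total protein: after 10% TCA fixation, wells were stained with 0.1% sulforhodamine B and read at 560 nm. Primary human foreskin fibroblasts were dosed for 24 h, with bidirectional fitting versus DMSO.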

Read-out in assay [13]: TIMP metallopeptidase inhibitor 1 (TIMP1), TIMP1 (gene 7076)
The assay can be described thus: BSK_hDFCGF_TIMP1: BioMAP Diversity Plus: hDFCGF Assay for TIMP metallopeptidase inhibitor 1 (TIMP1) Biomarker Activity (AID 2283062). Particulars: primary human foreskin fibroblasts; actives raise or lower the signal. In short, it runs like this:
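TIMP-1 measured by ELISA 24 h after chemical dosing of primary human skin fibroblasts, with gain or loss fitted relative to DMSO. Parallel SRB staining (560 nm) monitored overt cytotoxicity.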

Read-out in assay [14]: Matrix Metallopeptidase 1 (MMP1), MMP1 (gene 4312)
The assay can be described thus: BSK_hDFCGF_MMP1: BioMAP Diversity Plus: hDFCGF Assay for Matrix Metallopeptidase 1 (MMP1) Biomarker Activity (AID 2283064). The note with it: primary human foreskin fibroblasts; actives raise or lower the signal. In short, it runs like this:
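hDFCGF primary fibroblasts (human foreskin); chemical added; 24 h; MMP1 by ELISA; bidirectional fit vs DMSO.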

Read-out in assay [15]: Vascular cell adhesion molecule 1 (VCAM1), VCAM1 (gene 7412)
Briefly: BSK_hDFCGF_VCAM1: BioMAP Diversity Plus: hDFCGF Assay for Vascular cell adhesion molecule 1 (VCAM1) Biomarker Activity (AID 2283065).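 On AC50: VCAM-1 protein level quantified by ELISA after 24 h chemical exposure.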 The note with it: primary human foreskin fibroblasts; actives raise or lower the signal. In short, it runs like this:
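ELISA readout of VCAM-1 on human dermal fibroblast primary cultures, 24 h after chemical exposure. Gain or loss of signal fitted in both directions against DMSO baseline.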

Read-out in assay [16]: Plasminogen activator inhibitor-1 (PAI1), SERPINE1 (gene 5054)
The assay can be described thus: BSK_hDFCGF_PAI1: BioMAP Diversity Plus: hDFCGF Assay for Plasminogen activator inhibitor-1 (PAI1) Biomarker Activity (AID 2283066). Particulars: primary human foreskin fibroblasts; actives raise or lower the signal. In short, it runs like this: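 Human foreskin fibroblast primary cells, 24 h chemical exposure; PAI-1 measured by ELISA. Bidirectional fitting relative to DMSO; parallel cultures stained with SRB for total protein to flag overt cytotoxicity.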

Read-out in assay [17]: Interferon-gamma inducible Protein 10 (IP10), CXCL10 (gene 3627)
The assay can be described thus: BSK_KF3CT_IP10: BioMAP Diversity Plus: KF3CT Assay for Interferon-gamma inducible Protein 10 (IP10) Biomarker Activity (AID 2283068). Particulars: primary human keratinocytes with fibroblasts; actives raise or lower the signal. In short, it runs like this: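 ELISA read-out of IP-10 after 24 h chemical dosing of human skin primary co-culture (keratinocytes, foreskin fibroblasts). Gain or loss of signal relative to DMSO, bidirectional curve fit.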

The nature of assay [18]: BSK_KF3CT_SRB: Viability Assessment in the BioMAP Diversity Plus: KF3CT Assay (AID 2283069).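 Further: total protein by sulforhodamine B staining as a cytotoxicity measure; read 24 h after compound addition.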 The note with it: primary human keratinocytes with fibroblasts. In short, it runs like this:
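Keratinocytes co-cultured with foreskin fibroblasts (human primary); chemical added, 24 h; fix 10% TCA, stain 0.1% SRB, A560. Bidirectional fit vs DMSO.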

Read-out in assay [19]: Intercellular Adhesion Molecule 1 (ICAM1), ICAM1 (gene 3383)
Briefly: BSK_KF3CT_ICAM1: BioMAP Diversity Plus: KF3CT Assay for Intercellular Adhesion Molecule 1 (ICAM1) Biomarker Activity (AID 2283067). The note with it: primary human keratinocytes with fibroblasts; actives raise or lower the signal. In short, it runs like this: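 Cell-surface ICAM-1 was measured by ELISA 24 h after dosing primary human skin keratinocytes co-cultured with fibroblasts. Parallel SRB staining tracked overt cytotoxicity. Gain or loss of signal was fitted relative to DMSO.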

Read-out in assay [20]: Monokine induced gamma interferon (MIG), CXCL9 (gene 4283)
Briefly: BSK_hDFCGF_MIG: BioMAP Diversity Plus: hDFCGF Assay for Monokine induced gamma interferon (MIG) Biomarker Activity (AID 2283063). The note with it: primary human foreskin fibroblasts; actives raise or lower the signal. In short, it runs like this: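 Human primary foreskin fibroblasts in the hDFCGF system, exposed to test chemical for 24 h; MIG measured by ELISA. Bidirectional curve fitting against DMSO negative control as activity baseline.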

“And” between values parts separate entries of the source, which are not always exact repeats. Identical values can stand only once. A structure can be active in one record and inactive in another. The source made the active and inactive calls. How the source made its calls: active means hit-call score of the fitted dose curve at least 0.9, where 1 is the maximum; inactive means score below 0.9.

In the case of `CCc1cccc(C)c1N(C(=O)CS(=O)(=O)O)C(C)COC` (stereo unspecified), the result in assay [1], in assay [2], in [3], in assay [4], in assay [5] and in assay [6] was inactive. For the same molecule, the result in assay [7], in assay [8], in assay [9], in assay [10], in [11] and in assay [12] was inactive. The outcome in [13], in assay [14], in assay [15], in assay [16], in assay [17] and in [18] was inactive.

For `COc1ccc(C(=O)/C(Br)=C\C(=O)O)cc1`, the concentration at half-maximal activity (AC50) in assay [1] was 23.8 µM (active) and 28.8 µM (active); in assay [3], 4.22 µM (active) and 11.4 µM (active); in [4] it was 33.1 µM (active) and 32.6 µM (active); in [5], 13.4 µM (active) and 30.6 µM (active); in assay [6], 12 µM (active) and 20 µM (active); in assay [7], 13.6 µM (active). Further, the AC50 was 29.1 µM (active) in assay [8]; 29.4 µM (active) and 20 µM (active) in assay [10]; 15.4 µM (active) and 20 µM (active) in [11]; 29.4 µM (active) in assay [12]; 28.6 µM (active) and 20 µM (active) in assay [13]; 33.5 µM (active) and 30.7 µM (active) in assay [14]. Besides, the AC50 in assay [15] was 14.7 µM (active) and 7.59 µM (active); in [16], 28.9 µM (active); in assay [19], 20 µM (active); in assay [17], 30.6 µM (active) and 30.2 µM (active); in assay [18] it was 32 µM (active). Also, the result in [2], in [7], in assay [8], in assay [16] and in assay [18] was inactive.

Turning to `Cc1c(O)cccc1O`, the outcome in assay [1], in assay [2], in [3], in assay [4], in assay [5] and in assay [6] was inactive. The result in assay [7], in [8], in assay [9], in [10], in assay [11] and in [12] was inactive. Besides, the result in [13], in assay [20], in [14], in assay [15], in [16] and in [17] was inactive. The outcome in assay [18] was inactive.

Turning to `CCCCCCCCCCCC(=O)N(C)CC(=O)O`, the outcome in assay [1], in [2], in [3], in [4], in assay [5] and in [6] was inactive. For the same molecule, the result in [8], in assay [9], in assay [10], in assay [11], in assay [12] and in assay [13] was inactive. In addition, the result in assay [20], in [14], in assay [15], in assay [16], in [17] and in assay [18] was inactive. Also, the AC50 in [7] is 8.61 µM (active) and 24.7 µM (active).

`O=C1CCCCCCCCCCCN1`: the result in assay [1], in assay [2], in assay [3], in [4], in assay [5] and in [6] was inactive. Further, the result in assay [7], in [8], in assay [9], in [10], in assay [11] and in assay [12] was inactive. In addition, the result in assay [13], in assay [14], in assay [15], in assay [16], in assay [19] and in [17] was inactive. Also, the result in assay [18] was inactive.

Turning to `CC(C)C(=O)OCCc1ccccc1`, the result in assay [1], in [2], in [3], in assay [4], in assay [5] and in [6] was inactive. In addition, the outcome in [7], in assay [8], in assay [10], in assay [11], in assay [12] and in assay [13] was inactive. Moreover, the result in assay [20], in assay [14], in assay [15], in assay [16], in assay [19] and in [17] was inactive. The outcome in assay [18] was inactive.

As a reminder, the AC50 is the concentration giving half of the maximal activity seen.
